# “And” between values parts separate entries of the source, which are not always exact repeats. Identical values can stand only once. Records with an inconclusive call do not appear. Where a call stands in place of a potency, no number is given. The source holds several records for some structures; these can differ, active in one and inactive in another. The source made the active and inactive calls. Unless noted, calls follow the shape of the full dose curve.
# Columns and labels:
# [1] = Nuclear factor erythroid 2-related factor 2/antioxidant responsive element (Nrf2/ARE) small molecule agonists: qHTS cell viability counter screen in human keratinocytes (AID 1919968; active = well fitted cell-killing curve with a large enough effect in the repeat runs; also: nearly all actives have a fitted effect of over 55% in size; also: potency is read from the fitted curve at half-maximal effect)
# In short: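 Seed 1,500 KeratinoSens cells per well, then incubate 5 h at 37 C/5% CO2. Add compounds in DMSO and incubate 23 h. Add CellTiter-Fluor, wait 1 h and read fluorescence.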
# [2] = Nuclear factor erythroid 2-related factor 2/antioxidant responsive element (Nrf2/ARE) small molecule agonists: luciferase reporter gene qHTS assay in human keratinocytes (AID 1919969); also: nearly all actives have a fitted effect of over 35% in size; also: potency is read from the fitted curve at half-maximal effect
# [3] = molecular target: Gonadotropin-releasing hormone receptor (Homo sapiens) (UniProt P30968); assay: Human gonadotropin-releasing hormone receptor (GnRHR) small molecule agonists, calcium flux assay in GnRHR-HEK293 cells (AID 1920063); also: nearly all actives have a fitted effect of over 35% in size
# In short: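 Cells: HEK293 stably expressing human GnRHR. Steps: overnight (18 h) culture, 1 h calcium dye loading at 37 C, compound addition, kinetic fluorescence read at 480/540 nm. Each compound tested at 15 concentrations in triplicate.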
# [4] = G protein-coupled receptor (GPCR) small molecule agonists, calcium flux assay: HEK293 wild type cell line counter screen (AID 1920065)
# In short: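 Counter-screen of the Tox21 10K library for non-specific calcium release: dye-loaded cells received compounds in DMSO and were monitored by kinetic fluorescence (480/540 nm, 3 min). Fifteen concentrations, run in triplicate.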
# [5] = p53 small molecule agonists, cell-based qHTS assay with human liver microsomes (AID 1963577);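 also: p53 response element beta-lactamase reporter cells with liver microsomes plus NADPH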
# In short: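 16 h, 37 C exposure of p53RE-bla cells to compounds with human liver microsomes and NADPH (0.5 mg/mL final each); detection via LiveBLAzer mixture, 2 h dark at room temperature.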
# [6] = p53 small molecule agonists, cell-based qHTS assay with rat liver microsomes (AID 1963578)
# In short: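 With rat liver microsomes and NADPH present (0.5 mg/mL final each), p53RE-bla cells are treated with compound for 16 h at 37 C. LiveBLAzer detection mixture is then applied for 2 h at room temperature in the dark.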
# [7] = p53 small molecule agonists, cell-based qHTS assay with human liver microsomes: qHTS cell viability counter screen (AID 1963579); also: nearly all actives have a fitted effect of over 45% in size
# In short: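 In this multiplexed counter screen, the reporter plates were subsequently treated with CellTiter-Glo so that cell viability, reflected by luminescence, could be recorded for p53RE-bla cells dosed 16 h with compounds under microsomal activation (HLM and NADPH).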
# [8] = p53 small molecule agonists, cell-based qHTS assay with rat liver microsomes: qHTS cell viability counter screen (AID 1963580); also: nearly all actives have a fitted effect of over 45% in size
# In short: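 HCT-116 p53RE-bla, 4,000 cells/well, 5 h pre-incubation; cpd + rat liver microsomes 0.5 mg/mL + NADPH 0.5 mg/mL (final); 16 h, 37 C; CellTiter-Glo, 30 min RT; luminescence.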
# [9] = p53 small molecule agonists, cell-based qHTS assay: qHTS cell viability counter screen (AID 1963581); also: nearly all actives have a fitted effect of over 45% in size; also: potency is read from the fitted curve at half-maximal effect
# In short: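 Cells: HCT-116 with p53 response element-driven beta-lactamase. Treatment: 16 h, 37 C, compounds in DMSO. Read: CellTiter-Glo luminescence after 30 min RT.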
# [10] = cAMP Responsive Elements (CRE) small molecule antagonists, cell-based qHTS assay (AID 1963591; active = well fitted inhibition curve with a large enough effect in the signal ratio in the repeat runs, not every such curve was filed as active; the % refers to the signal ratio)
# In short: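 Antagonist mode: test compounds are co-incubated with the adenylyl cyclase activator NKH477 (0.25 uM final) on CRE-bla HEK293T cells for 3 h at 37 °C, followed by LiveBLAzer substrate loading.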
# [11] = molecular target: Beta-2 adrenergic receptor (Homo sapiens) (UniProt P07550); assay: Adrenergic beta2 receptor (ADRB2) small molecule antagonists, cell-based qHTS assay (AID 1963592); also: series mostly up to about 92 µM; nearly all actives have a fitted effect of over 50% in size
# In short: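 Cells (CHO, stable ADRB2 overexpression) incubated 18-20hr at 37C; compounds added from DMSO; agonist mix (1nM isoproterenol, 100uM IBMX, 25uM Ro-20-1724) added; 0.5hr RT; d2-cAMP and anti-cAMP-cryptate added; 1hr RT; 665/615 nm read.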
# [12] = molecular target: Beta-2 adrenergic receptor (Homo sapiens) (UniProt P07550); assay: Adrenergic beta2 receptor (ADRB2) small molecule agonists, cell-based qHTS assay (AID 1963593);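 also: CHO cells stably overexpressing human ADRB2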
# In short: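 CHO cells stably over-expressing ADRB2 were plated overnight at 37C, then dosed with compounds plus a stimulation mix containing 100uM IBMX and 25uM Ro-20-1724 for 0.5hr at room temperature. cAMP was measured by HTRF competition, 1hr.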
# [13] = molecular target: D(2) dopamine receptor (Homo sapiens) (UniProt P14416); assay: Dopamine D2 receptor (DRD2) small molecule agonists, cell-based qHTS assay (AID 1963594); also: nearly all actives have a fitted effect of over 35% in size
# In short: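 cAMP accumulation in DRD2-HEK293 cells measured by HTRF after 1 h detection; compounds added 10 min before NKH477 (200nM […]) forskolin-analogue stimulation, 30 min at room temperature, with Ro20-1724 present at 0.1 mM final.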
# [14] = molecular target: D(2) dopamine receptor (Homo sapiens) (UniProt P14416); assay: Dopamine D2 receptor (DRD2) small molecule antagonists, cell-based qHTS assay (AID 1963595; active = well fitted inhibition curve with a large enough effect in the signal ratio in the repeat runs, with a control signal flat; the % refers to the signal ratio)
# In short: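 Antagonism was scored as restored cAMP in HEK293-DRD2 cells. These cells were stimulated with 200 nM NKH477 and 12 nM quinpirole for 30 min at room temperature, in the presence of 0.1 mM Ro20-1724.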
# [15] = p53 small molecule agonists, cell-based qHTS assay (AID 1963582; active = well fitted activation curve with a large enough effect in the signal ratio in the repeat runs, not every such curve was filed as active; the % refers to the signal ratio)
# In short: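 Quantitative HTS in p53RE-bla cells: after a 5 h settling period, compounds delivered in DMSO were left on cells for 16 h at 37 C, and reporter induction was measured as fluorescence following 2 h substrate loading.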
# [16] = molecular target: 5-hydroxytryptamine receptor 2A (Homo sapiens) (UniProt P28223); assay: 5-hydroxytryptamine receptor 2A (HTR2A) small molecule antagonists, cell-based qHTS assay (AID 1963586); also: nearly all actives have a fitted effect of over 45% in size
# In short: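 Antagonist-mode intracellular calcium assay: DOI (4 nM) added after 5 min compound pre-incubation at room temperature to dye-loaded HTR2A-CHO cells. Fluorescence followed for 3 min, sampled every second.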
# [17] = molecular target: 5-hydroxytryptamine receptor 2A (Homo sapiens) (UniProt P28223); assay: 5-hydroxytryptamine receptor 2A (HTR2A) small molecule agonists, cell-based qHTS assay (AID 1963587); also: nearly all actives have a fitted effect of over 30% in size
# In short: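 Kinetic calcium-flux fluorescence (2 min, 1 sec intervals) after compound addition in agonist mode. HTR2A-CHO cells were cultured 18 h, then dye-loaded 1 h at 37 C.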
# [18] = molecular target: Muscarinic acetylcholine receptor M1 (Homo sapiens) (UniProt P11229); assay: Cholinergic receptor muscarinic 1 (CHRM1) small molecule antagonists, cell-based qHTS assay (AID 1963588); also: nearly all actives have a fitted effect of over 40% in size
# In short: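 CHRM1-CHO calcium-flux assay, antagonist mode. Cells were seeded 18 h, dye-loaded 1 h at 37 C and given compound for 5 min at RT, then acetylcholine was added at 50nM. FDSS fluorescence was read 3 min; 15 concentrations, three runs.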
# [19] = molecular target: Muscarinic acetylcholine receptor M1 (Homo sapiens) (UniProt P11229); assay: Cholinergic receptor muscarinic 1 (CHRM1) small molecule agonists, cell-based qHTS assay (AID 1963589); also: nearly all actives have a fitted effect of over 35% in size
# In short: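 Agonist-mode qHTS in CHO cells stably carrying human muscarinic M1. Intracellular calcium is tracked by fluorescence every second after compound transfer; each compound runs at 15 concentrations in three independent runs.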
# [20] = cAMP Responsive Elements (CRE) small molecule agonists, cell-based qHTS assay (AID 1963590)
# In short: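 Agonist mode qHTS in CRE-bla HEK 293T cells: compounds dosed from DMSO for 3 h at 37 C/5% CO2, followed by LiveBLAzer B/G FRET substrate for 2 h at room temperature.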
# Chain of 5-hydroxytryptamine receptor 2A (Homo sapiens) (P28223 whole entry, looked up): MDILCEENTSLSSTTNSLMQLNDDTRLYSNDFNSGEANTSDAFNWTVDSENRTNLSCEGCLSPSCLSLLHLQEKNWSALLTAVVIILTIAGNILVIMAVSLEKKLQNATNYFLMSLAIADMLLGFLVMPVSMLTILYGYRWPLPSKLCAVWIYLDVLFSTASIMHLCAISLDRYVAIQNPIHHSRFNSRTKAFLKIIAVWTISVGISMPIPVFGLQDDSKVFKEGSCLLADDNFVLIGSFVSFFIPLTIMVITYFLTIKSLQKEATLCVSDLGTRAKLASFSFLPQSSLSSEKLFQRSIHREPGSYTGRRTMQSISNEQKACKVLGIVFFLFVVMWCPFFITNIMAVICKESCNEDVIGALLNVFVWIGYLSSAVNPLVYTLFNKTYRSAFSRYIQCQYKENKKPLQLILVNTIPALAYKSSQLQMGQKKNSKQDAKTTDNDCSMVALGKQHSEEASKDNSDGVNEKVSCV
# Chain of Gonadotropin-releasing hormone receptor (Homo sapiens) (P30968 whole entry, looked up): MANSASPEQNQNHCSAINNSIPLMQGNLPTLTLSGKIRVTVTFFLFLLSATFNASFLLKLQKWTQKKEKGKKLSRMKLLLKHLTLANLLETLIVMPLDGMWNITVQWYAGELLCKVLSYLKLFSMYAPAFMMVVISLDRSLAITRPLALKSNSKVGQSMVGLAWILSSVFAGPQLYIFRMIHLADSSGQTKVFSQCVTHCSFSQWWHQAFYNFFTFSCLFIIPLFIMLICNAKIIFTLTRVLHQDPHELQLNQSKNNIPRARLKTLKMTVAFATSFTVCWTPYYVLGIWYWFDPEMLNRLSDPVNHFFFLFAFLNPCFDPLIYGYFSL
# Chain of Muscarinic acetylcholine receptor M1 (Homo sapiens) (P11229 whole entry, looked up): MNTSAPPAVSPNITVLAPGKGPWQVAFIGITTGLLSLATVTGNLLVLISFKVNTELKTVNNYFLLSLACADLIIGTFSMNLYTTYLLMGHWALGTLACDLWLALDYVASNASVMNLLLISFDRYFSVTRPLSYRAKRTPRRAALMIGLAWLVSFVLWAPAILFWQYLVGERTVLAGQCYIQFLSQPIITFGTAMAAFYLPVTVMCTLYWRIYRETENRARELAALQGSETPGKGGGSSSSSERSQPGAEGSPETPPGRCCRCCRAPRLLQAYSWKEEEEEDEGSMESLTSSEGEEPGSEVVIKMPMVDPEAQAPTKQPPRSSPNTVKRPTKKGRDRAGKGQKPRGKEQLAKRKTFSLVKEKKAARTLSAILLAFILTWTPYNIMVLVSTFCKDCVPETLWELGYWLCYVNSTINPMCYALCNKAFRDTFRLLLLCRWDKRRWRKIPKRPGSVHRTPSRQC
# Chain of D(2) dopamine receptor (Homo sapiens) (P14416 whole entry, looked up): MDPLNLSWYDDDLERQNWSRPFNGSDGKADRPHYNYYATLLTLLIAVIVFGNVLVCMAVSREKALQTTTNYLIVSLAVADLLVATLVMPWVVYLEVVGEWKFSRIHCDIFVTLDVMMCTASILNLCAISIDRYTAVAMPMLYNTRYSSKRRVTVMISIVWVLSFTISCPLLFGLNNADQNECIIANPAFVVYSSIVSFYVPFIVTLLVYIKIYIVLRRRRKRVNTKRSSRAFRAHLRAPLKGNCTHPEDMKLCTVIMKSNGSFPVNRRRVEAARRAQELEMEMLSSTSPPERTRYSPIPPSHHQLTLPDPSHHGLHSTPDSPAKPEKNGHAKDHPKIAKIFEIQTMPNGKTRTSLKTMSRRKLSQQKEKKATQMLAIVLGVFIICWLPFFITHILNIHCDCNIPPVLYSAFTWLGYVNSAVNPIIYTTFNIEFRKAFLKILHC
# Chain of Beta-2 adrenergic receptor (Homo sapiens) (P07550 whole entry, looked up): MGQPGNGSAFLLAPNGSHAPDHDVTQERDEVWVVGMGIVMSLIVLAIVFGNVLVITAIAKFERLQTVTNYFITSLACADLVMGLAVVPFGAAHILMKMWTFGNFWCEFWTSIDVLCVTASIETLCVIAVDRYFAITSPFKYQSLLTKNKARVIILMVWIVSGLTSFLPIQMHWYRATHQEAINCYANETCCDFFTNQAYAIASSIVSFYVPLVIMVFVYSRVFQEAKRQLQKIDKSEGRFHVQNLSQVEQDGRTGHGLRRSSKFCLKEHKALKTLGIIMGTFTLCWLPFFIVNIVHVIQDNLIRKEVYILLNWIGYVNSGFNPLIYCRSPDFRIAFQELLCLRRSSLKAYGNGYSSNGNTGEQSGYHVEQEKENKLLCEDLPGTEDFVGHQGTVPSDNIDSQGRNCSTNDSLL
SMILES,Potency [1],Potency [2],Potency [3],Potency [4],Potency [5],Potency [6],Potency [7],Potency [8],Potency [9],Potency [10],Potency [11],Potency [12],Potency [13],Potency [14],Potency [15],Potency [16],Potency [17],Potency [18],Potency [19],Potency [20]
O=C(Nc1ccc(Br)cc1)c1cc(Br)cc(Br)c1O,6.09 µM (active) and 6.11 µM (active) and 7.5 µM (active),54.3 µM (active) and 10.9 µM (active) and 13.3 µM (active),inactive,inactive,inactive,inactive,inactive,inactive,inactive and 3.97 µM (active),inactive,inactive,inactive,inactive,inactive,,,,,,
Oc1ccccc1-c1ccccc1,inactive,62.6 µM (active) and inactive,inactive,inactive,inactive,inactive,inactive,inactive,inactive,inactive,inactive,inactive,inactive,inactive,inactive,inactive,inactive,inactive,inactive,inactive
CCN(CC)c1ccccc1,inactive,inactive,inactive,inactive,inactive,inactive,inactive,inactive,inactive,inactive,inactive,inactive,inactive,inactive,inactive,inactive,inactive,inactive,inactive,inactive
Cc1ccccc1O,inactive,inactive,inactive,inactive,inactive,inactive,inactive,inactive,inactive,inactive,inactive,inactive,inactive,inactive,inactive,inactive,inactive,inactive,,inactive
CNCC(O)c1ccc(O)cc1 (stereo not drawn),inactive,inactive,inactive,inactive,inactive,inactive,inactive,inactive,inactive,inactive,inactive,,inactive,inactive,inactive,inactive,inactive,inactive,inactive,inactive
CCC[N+]1(C)CCCCC1,inactive,inactive,inactive,,,,inactive,inactive,inactive,inactive,inactive,inactive,inactive,inactive,,inactive,inactive,inactive,inactive,inactive
CN(C)c1nc(=O)n(C2CCCCC2)c(=O)n1C,inactive,inactive,inactive,,,,inactive,inactive,,inactive,inactive,inactive,inactive,inactive,,inactive,inactive,inactive,inactive,inactive

# — PubChem BioAssay (Tox21)
